Experimental data: article PMC6919601, “Identification of Plasmodium dipeptidyl aminopeptidase allosteric inhibitors by high throughput screening” (PLoS ONE, 2019)
Screen size: about 110,000 compounds; about 230 (0.21%) showed an effect of 50% or more. This is one part of a sample in which strong results are shown more often than they occur.

target: DPAP1 (Plasmodium falciparum, UniProt Q8IIJ9); assay: primary screen, percent inhibition; read by cleavage of a fluorogenic dipeptide substrate; higher = more effect of the substance; parameters: species or system P. falciparum D10 trophozoite lysates; single well
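Further: 30 min substrate incubation versus DMSO and 10 µM JCP410 controls.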

Chain of DPAP1 (Q8IIJ9 whole entry, looked up): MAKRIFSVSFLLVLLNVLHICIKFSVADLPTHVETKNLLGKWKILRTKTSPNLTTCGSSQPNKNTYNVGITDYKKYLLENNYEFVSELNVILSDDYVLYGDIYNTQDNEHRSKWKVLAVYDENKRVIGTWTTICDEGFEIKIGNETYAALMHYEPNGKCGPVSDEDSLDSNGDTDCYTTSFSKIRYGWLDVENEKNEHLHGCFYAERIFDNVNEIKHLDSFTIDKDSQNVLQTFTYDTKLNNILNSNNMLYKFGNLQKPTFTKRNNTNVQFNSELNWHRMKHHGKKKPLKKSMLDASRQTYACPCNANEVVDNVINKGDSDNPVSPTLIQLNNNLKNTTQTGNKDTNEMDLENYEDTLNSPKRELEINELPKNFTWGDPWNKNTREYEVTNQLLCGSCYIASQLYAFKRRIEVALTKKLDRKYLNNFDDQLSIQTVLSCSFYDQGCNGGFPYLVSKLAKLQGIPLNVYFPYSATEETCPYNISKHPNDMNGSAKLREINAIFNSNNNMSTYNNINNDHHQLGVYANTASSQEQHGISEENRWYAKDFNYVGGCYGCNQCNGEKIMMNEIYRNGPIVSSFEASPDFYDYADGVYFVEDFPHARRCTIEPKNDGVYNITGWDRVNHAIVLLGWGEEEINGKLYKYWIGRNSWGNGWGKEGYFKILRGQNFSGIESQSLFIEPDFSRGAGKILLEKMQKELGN

Row | SMILES | % Inhibition @ 10 uM
1 | CC(=O)c1cccc(NS(=O)(=O)c2ccc(Oc3ccccc3Cl)cc2)c1 | -3.87%
2 | Cc1cccc(-n2c(C)cc(/C=C3\C(=N)N4N=C(S(C)(=O)=O)SC4=NC3=O)c2C)c1 | 52.6%
3 | Cc1nn(C)cc1CN(C)C(=O)c1cc2nc(-c3ccccc3)cc(C(F)(F)F)n2n1 | 4.59%
4 | CCn1c2ccccc2c2nnc(N3CCC(C)CC3)nc21 | -3.1%
5 | CC1(C)CC2=NCC(=O)NC2=C(O)C1 | 59.8%
6 | CCOc1ccc(C(=O)CCN(C)C)cc1 | -1.25%
7 | COc1cc2c(CC(=O)Nc3ccccc3)c(O)c(C)c(NCc3ccccc3)c2cc1OC | 13.4%
8 | CCCc1nc2ccccc2n1Cc1ccccc1OC | 0.913%
9 | N=c1n(CCOc2ccccc2)c2ccccc2n1CCN1CCOCC1 | -6.25%
10 | CCOc1ccc(C(=O)CCNC(CC(=O)O)C(=O)O)cc1 (stereo not shown) | 42.3%
11 | CCCCN(C)C(=O)C1c2ccccc2C(=O)N(CCOC)C1c1c[nH]c2ccccc12 (stereo not shown) | 5.62%
12 | CN(C)c1ccc(NC(=O)Nc2ccc(Cl)cc2)cc1 | 0.51%
13 | CCn1c(=S)[nH]c2sc3c(c2c1=O)CCC3 | 64.7%
14 | Cc1nc2c(c(C)c1CCC(=O)N1CCC(N3CCCCC3)CC1)c(=O)n(C)c(=O)n2C | -6.91%
15 | NC(=O)c1c(NC(=O)COc2ccc(Cl)cc2)sc2c1CCCCC2 | 65.1%
16 | CC1=CC2=NC(=O)/C(=C\c3ccc(OCc4ccccc4C)cc3)C(=N)N2O1 | 3.63%
17 | CCOC(=O)C1=C(CN2CCN(C)CC2)NC(=O)NC1c1cccc(OC)c1OC (stereo not shown) | 3.75%
18 | Cc1ccc2nc(C)n3c4ccccc4c(NC(=O)c4ccccc4)c3c2c1 | -6.87%
19 | CCOc1ccc(C2CC(=O)N3CN(C4CCCCC4)CSC3=C2C#N)cc1 (stereo not shown) | 46.6%
20 | COc1ccc2cc3cc(C(=O)N4CCN(Cc5ccccc5)CC4)sc3nc2c1 | 4.61%
21 | CC1CCN(S(=O)(=O)c2ccc(NC(=O)c3ccc(-c4ccccc4)cc3)cc2)CC1 | 2.13%
22 | Cc1ccc(NC(=O)CN2C(=O)S/C(=C\c3ccccc3O)C2=O)cc1 | 50.5%
23 | COCCNc1nc2c(S(=O)(=O)c3ccccc3)nnn2c2ccsc12 | -0.256%
24 | O=[N+]([O-])c1ccc(S(=O)(=O)n2cnc3ccccc32)cc1 | 2.81%
25 | CCNC(=O)/C(C#N)=C/c1c(Oc2cc(C)ccc2C(C)C)nc2ccccn2c1=O | 75.9%

Row | SMILES | % Inhibition @ 10 uM
26 | Cc1ccc(-c2cc(C(F)F)n3ncc(C(=O)NC(C)c4ccccc4)c3n2)cc1 (stereo not shown) | 0.778%
27 | COc1cccc2c(O)c(C(=O)O)cnc12 | 0.51%
28 | CCOC(=O)C1=C(CN2CCC3(CC2)OCCO3)NC(=O)NC1c1cccc(OC)c1OC (stereo not shown) | 93%
29 | CCN(C(=O)CCc1ccccc1)c1nc(-c2ccccc2)cs1 | -0.426%
30 | CN(Cc1ccccc1)C(=O)c1ccc(C(C)(C)C)cc1 | 8.01%
31 | Cc1cccc(C)c1-n1c(C)cc(/C=C2\C(=N)N3N=C(S(C)(=O)=O)SC3=NC2=O)c1C | 5.1%
32 | CCCCCCc1cc2cc(C(=O)O)c(=O)oc2cc1O | 4.08%
33 | Cc1cc(-c2ccc(N)cc2)nc2ccc3ccccc3c12 | 52.7%
34 | CCc1ccc(C2C3=C(O)CCCC3=NC(C)=C2C(=O)Nc2ccc(F)cc2)cc1 (stereo not shown) | 4.11%
35 | Cc1cc(C(F)(F)F)c(C#N)c(S)n1 | 82.2%
36 | c1ccc2c(c1)CCN(c1ncnc3c1nnn3Cc1cccc3ccccc13)C2 | -0.0678%
37 | COc1cc(CN(C(=S)NCC(=O)NC2CCCC2)C2CCCC2)cc(OC)c1OC | 1.27%
38 | COc1ccc(C2C3CCc4cc(OC)ccc4C3=NN2/C(C)=C/C(C)=O)cc1 (stereo not shown) | 58.5%
39 | CCC(C)NC(=O)c1ccccc1NS(=O)(=O)c1ccc(NC(C)=O)cc1 (stereo not shown) | -0.872%
40 | COCCCNC(=O)c1noc2c1COc1ccccc1-2 | 84.2%
41 | O=C(CNS(=O)(=O)c1ccc(Br)s1)N1CC=C(c2ccccc2)CC1 | 3.27%
42 | CC1(C)CC(=O)C2=C(C1)N(c1nc[nH]n1)C(N)=C(C#N)C2c1cccc(Cl)c1 (stereo not shown) | 5.48%
43 | Cc1ccc(CNC(=O)c2cc3c(s2)-c2ccccc2S(=O)(=O)C3)cc1 | -0.72%
44 | O=c1c2c3c(sc2[nH]c(=S)n1Cc1ccccc1)CCCC3 | 3.06%
45 | Sc1nc(-c2ccc3c(c2)OCO3)cn1-c1cccc(Cl)c1 | 19.5%
46 | O=C(Nc1cnc2ccccc2c1O)N1CCC(Cc2ccccc2)CC1 | 5.43%
47 | Cc1cc(/C=C2/C(=N)N3C(=NC2=O)SN=C3S(=O)(=O)C(C)C)c(C)n1Cc1ccccc1 | -7.21%
48 | Cc1ccc(CNC(=O)C2CCCN(S(=O)(=O)c3cccc4nonc34)C2)cc1 (stereo not shown) | -0.668%
49 | CCOC(=O)N1CCN(C(=O)CSc2nnc(Cc3cccn3C)n2-c2ccc(OC)cc2)CC1 | -5.76%
50 | COCCN(Cc1ccco1)C(=O)c1cc2c(Cl)nc3ccccc3c2s1 | 3.88%

Row | SMILES | % Inhibition @ 10 uM
51 | CC1CCN(S(=O)(=O)c2ccc(NC(=O)C(C)(C)C)cc2)CC1 | -6.17%
52 | O=C(Nc1ccccc1)c1nc2ccccc2s1 | 5.39%
53 | O=C(Nc1ccc2c3c1C1C=CCC1CN3CC1CC=CC21)c1ccccc1 (stereo not shown) | 2.4%
54 | Cc1cccc(-c2[nH]c3c(C#N)cnn3c2NCCC(C)C)c1 | 3.84%
55 | CCOc1ccc2c(=O)c(Oc3ccccc3)c(C(F)(F)F)oc2c1 | -4.21%
56 | CC(C)Oc1ccc(-c2cc(C(=O)NCCCN3CCOCC3)c3ccccc3n2)cc1 | -12.3%
57 | CC(=O)ON1C(=O)C2C3c4ccccc4C(c4ccccc43)C2C1=O (stereo not shown) | 38.9%
58 | COc1ccc(OC)c(C2CC(=O)N3CN(C4CCCCC4)CSC3=C2C#N)c1 (stereo not shown) | 9.77%
59 | Cc1cccc(Nc2nc(-c3sc(N)nc3C)cs2)c1 | 2.7%
60 | O=C1NC(=O)/C(=C/c2ccc(-c3ccc(O)c(C(=O)O)c3)o2)S1 | 64.8%
61 | N#CC1=C(N)SC(N)=C(C#N)C1c1ccco1 | 51.4%
62 | COc1ccc(C2=CC(c3ccc(F)c(Br)c3)n3nnnc3N2)cc1 (stereo not shown) | 1.73%
63 | COc1cc(C2=N/C(=C\c3ccc(SC)cc3)C(=O)O2)cc(OC)c1OC | -20.1%
64 | COc1ccc2ccccc2c1C1CC(=O)N2CN(C)CSC2=C1C#N (stereo not shown) | 36.5%
65 | Cc1ccc(-c2nc3c4ccccc4nc(S)n3n2)cc1 | -7.62%
66 | CCOC(=O)c1c(CC(C)C)csc1NC(=O)c1ccc(C)cc1 | -5.9%
67 | COc1ccc(-n2c(=S)[nH]c3sc4c(c3c2=O)CCCCC4)cc1 | 12.4%
68 | CCn1ncc(Br)c1C(=O)Nc1ccc(S(=O)(=O)Nc2ccc(OC)cc2)cc1 | -4.43%
69 | CCOc1cc(CN2CCN(C)CC2)ccc1O | 2.33%
70 | CC(=O)c1c(C)nc(S)c(C#N)c1-c1ccccc1 | 39.2%
71 | COC(=O)/C(C#N)=C/c1c(Oc2cccc(C)c2C)nc2ccccn2c1=O | -5.1%
72 | Cc1cccc(NS(=O)(=O)c2ccccc2)n1 | -3.56%
73 | COc1ccc(-c2coc3cc(OC)ccc3c2=O)c(O)c1 | 62.1%
